The text below walks through data of publication PMC4336329 (PLoS ONE, 2015).

Hit rate of the full screen: of about 310,000 compounds, about 14,000 (4.5%) showed an effect of 50% or more. Effects have a minus sign here. The list comes from a sample in which strong results are over-represented; it also holds similar structures and randomly drawn compounds.
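Also: peak tail current of the secondary pulse compared with the same well before compound.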

The target in the experiment is human ether-à-go-go-related gene (hERG) potassium channel (human, UniProt Q12809). Description: primary screen, population patch clamp on CHO cells stably expressing hERG; higher = less effect of the substance.
Sequence of human ether-à-go-go-related gene (hERG) potassium channel (Q12809 whole entry, looked up): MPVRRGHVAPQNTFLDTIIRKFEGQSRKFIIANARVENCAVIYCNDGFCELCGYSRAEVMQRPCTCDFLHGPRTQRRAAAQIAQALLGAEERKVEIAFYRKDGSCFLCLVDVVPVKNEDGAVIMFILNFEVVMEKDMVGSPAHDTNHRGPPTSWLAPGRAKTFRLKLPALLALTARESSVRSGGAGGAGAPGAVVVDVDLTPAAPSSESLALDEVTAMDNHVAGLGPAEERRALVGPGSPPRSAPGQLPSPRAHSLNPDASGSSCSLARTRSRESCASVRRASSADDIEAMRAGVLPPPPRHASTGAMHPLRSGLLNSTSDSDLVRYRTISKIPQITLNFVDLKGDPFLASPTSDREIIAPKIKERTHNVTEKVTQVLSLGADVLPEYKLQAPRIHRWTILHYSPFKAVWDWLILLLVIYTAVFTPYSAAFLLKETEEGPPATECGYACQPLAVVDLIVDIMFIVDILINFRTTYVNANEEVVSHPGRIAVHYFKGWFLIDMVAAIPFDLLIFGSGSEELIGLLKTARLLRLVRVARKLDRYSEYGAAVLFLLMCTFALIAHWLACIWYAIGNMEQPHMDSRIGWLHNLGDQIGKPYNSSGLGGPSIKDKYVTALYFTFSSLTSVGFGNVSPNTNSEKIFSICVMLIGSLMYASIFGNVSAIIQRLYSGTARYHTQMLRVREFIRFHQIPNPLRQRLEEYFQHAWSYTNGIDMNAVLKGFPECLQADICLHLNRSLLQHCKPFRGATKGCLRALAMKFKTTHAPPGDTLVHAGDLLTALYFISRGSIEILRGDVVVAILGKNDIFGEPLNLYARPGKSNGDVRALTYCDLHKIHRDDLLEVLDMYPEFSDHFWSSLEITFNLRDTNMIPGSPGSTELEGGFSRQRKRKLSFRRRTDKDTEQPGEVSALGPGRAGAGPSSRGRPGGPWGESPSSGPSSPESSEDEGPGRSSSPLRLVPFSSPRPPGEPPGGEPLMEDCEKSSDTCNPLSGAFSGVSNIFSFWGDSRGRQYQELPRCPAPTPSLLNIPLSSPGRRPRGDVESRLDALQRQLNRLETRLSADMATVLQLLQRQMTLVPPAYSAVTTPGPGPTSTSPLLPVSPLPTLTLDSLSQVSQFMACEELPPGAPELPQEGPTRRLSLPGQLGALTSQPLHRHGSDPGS
For the compound `CN1CCN(C(=O)CCC(=O)c2ccc(F)cc2)CC1`, the “hERG current change (%, negative = inhibition) at 10uM” value came to 8.49%.
For `CC(=O)NN1C(=O)c2ccccc2NC1c1ccco1` (centres unmarked) the value was 15.7%; for `O=C(C1=C(O)C(=O)N(CCN2CCOCC2)C1c1ccccc1)c1cccs1` (centres unmarked), -2.27%; for `COC(=O)c1[nH]c2ccccc2c1NC(=O)Oc1ccccc1`, 12%.
For `CC(C)[C@H](NC(=O)c1ccco1)C(=O)N(C)Cc1c(F)cccc1Cl` the value was -32.3%; for `CCN(CC)CCn1c(=S)[nH]c2cc(Cl)ccc2c1=O`, -63.2%; for `Cc1ccc(C(=O)N(Cc2cccs2)C2CCS(=O)(=O)C2)cc1` (centres unmarked), 0.98%.
For `CCn1cc(C(=O)N2CCN(c3ccc(F)cc3)CC2)c2cc(OC)c(OC)cc2c1=O` the value was -69.5%; for `COc1ccccc1CNC(=O)C(=O)NCC1OCCN1C(=O)c1cccs1` (centres unmarked), 3.96%.
For the compound `O=C(c1ccc(-n2cnnn2)cc1)N1CCCCC1`, the “hERG current change (%, negative = inhibition) at 10uM” value amounted to -24.1%.
For `COCCNC(=O)C(c1ccc(O)cc1)N(Cc1ccco1)C(=O)CCC(=O)Nc1ccccn1` (centres unmarked) the value was 23.8%.
For `O=C(CSc1nnc(-c2cccnc2)n1Cc1ccco1)NCc1ccc2c(c1)OCO2` the value was -33.2%; for `COc1ccc2nc(NCc3ccccc3)[nH]c2c1`, -25.4%; for `Cc1ccc(CN2CCN(/N=C/C=C/c3ccccc3[N+](=O)[O-])CC2)cc1`, -21.1%.
For `CCN(CC(=O)NCc1cccs1)C(=O)c1ccc(-c2ccccc2F)o1` the value was -71.6%.
As to `CCOP(=O)(OCC)C(NC(=O)c1cccs1)c1ccccc1` (centres unmarked), the “hERG current change (%, negative = inhibition) at 10uM” value was 23.5%.
For the compound `CCCNC(=O)c1ccc(N2CCC3(CC2)CC(c2ccc(Cl)cc2)=NO3)c([N+](=O)[O-])c1`, the “hERG current change (%, negative = inhibition) at 10uM” value is -74.7%.
For `Cc1ccc(-c2nnc(OCc3cccnc3)c3ccccc23)cc1` the value was -75.7%; for `c1ccc(-c2nn3nnnc3c3ccccc23)cc1`, -71.8%; for `CS(=O)(=O)c1ccc(C(=O)NCc2ccccc2F)cc1`, 6.24%.
The figure for `CCN1CCN(c2ccc(S(=O)(=O)N3CCCCC3)cc2NC(=O)/C=C/c2ccc(OC)c(OC)c2)CC1` is -31.4%; for `CN1CCN(C(CNC(=O)C(=O)Nc2ccc3c(c2)OCO3)c2ccc(F)cc2)CC1` (centres unmarked) it is -44.3%.
Take `COc1ccc(N2C(=O)NC(=O)C(CCc3ccncc3)(CCc3ccncc3)C2=O)cc1`: the “hERG current change (%, negative = inhibition) at 10uM” value is recorded as -23.6%.
The figure for `O=C(CCc1nc2cccnc2n1Cc1ccccc1)NCCc1ccc(Cl)cc1` is -78.6%.
As for `COc1ccc(CCNC(=O)c2nonc2N)cc1`, the “hERG current change (%, negative = inhibition) at 10uM” value is listed as -15.8%.
Turning to `CC(NC(=O)c1cc(S(=O)(=O)N(C)C)ccc1Cl)c1ccc(-n2ccnc2)cc1` (centres unmarked), the “hERG current change (%, negative = inhibition) at 10uM” value is recorded as -76.8%.
The figure for `O=C(Nc1ccccc1)N(Cc1cccnc1)Cc1ccco1` is -32.9%.
For the compound `CCOc1cc(S(=O)(=O)NCCCn2ccnc2)ccc1Cl`, the “hERG current change (%, negative = inhibition) at 10uM” value is reported as -64%.
For `COc1ccc(NC(=O)CSc2nc3ccccc3c(=O)n2Cc2cccs2)c(OC)c1` the value was -6.23%; for `CC1CCCCN1S(=O)(=O)c1ccc(S(=O)(=O)N2CCCC2)cc1` (centres unmarked), 5.9%; for `Cl.OC(CNC1CCCC1)COc1c(F)cc(Br)cc1F` (centres unmarked), -27.3%.
For `Cn1nnnc1SCC(=O)NCc1ccc2c(c1)OCO2` the value was 31.4%.
The figure for `CSc1ccc(CN2CCC(CO)(CCOc3ccccc3)CC2)cc1` is -78.4%.
In the case of `COCCNC(=O)c1cc(-c2ccc(OC)c(OC)c2)on1`, the “hERG current change (%, negative = inhibition) at 10uM” value stood at -1.95%.
Take `O=C(c1cccc(Cl)c1)N1CCN(c2ccc(N3CCOCC3)nn2)CC1`: the “hERG current change (%, negative = inhibition) at 10uM” value was -34.8%.
The figure for `COc1ccc(/C(C)=N/NC(=O)CNC(=O)/C=C\c2ccccc2)c(OC)c1` is -9.28%; for `Cc1ccc(C(C)NC(=O)Cc2cccs2)cc1C` (centres unmarked) it is -44.2%.
Take `CCOc1ccc(S(=O)(=O)N2CCOCC2)cc1NC(=O)CSCC(=O)Nc1ccc(C)cc1`: the “hERG current change (%, negative = inhibition) at 10uM” value is recorded as -18.2%.
For `CCOP(=O)(OCC)C(Nc1ccc([N+](=O)[O-])cc1)c1ccc(Cl)cc1` (centres unmarked) the value was -76%; for `CCCCCCn1c(CN2CCN(C(=O)c3ccco3)CC2)nc2c1c(=O)n(C)c(=O)n2C`, -65.8%; for `COC(=O)c1ccc(COc2ccc(CNCc3ccc(Cl)cc3)cc2)cc1`, -0.414%.
Consider `COc1ccc(COCC(O)CN2CCC(C(N)=O)CC2)cc1OC` (centres unmarked), for which the “hERG current change (%, negative = inhibition) at 10uM” value worked out at -7.47%.
For `CC1(C)NC(C(=O)O)Cc2c1[nH]c1ccccc21` (centres unmarked) the value was 3.65%.
The figure for `COc1ccccc1N1CCN(/N=C\C(Br)=C\c2ccccc2)CC1` is 10.2%; for `Cc1cc(C)c2nc(N(CCCN(C)C)C(=O)c3ccc4c(c3)CCCC4)sc2c1.Cl` it is -3.72%; for `Cl.OC(CNCC1COc2ccccc2O1)COc1ccc(Cl)cc1` (centres unmarked) it is -56.2%.
With `CCOCCCNC(=S)Nc1ccc2nc(N3CCN(CC)CC3)cc(C)c2c1`, the “hERG current change (%, negative = inhibition) at 10uM” value is on record as 4.36%.
For `Cc1ccc(S(=O)(=O)Cc2ccc(C(=O)N3CCN(c4cc(C)ccc4C)CC3)o2)cc1`, the “hERG current change (%, negative = inhibition) at 10uM” value is given as -18.7%.
The figure for `COc1ccc2c(C(=O)c3ccc(C)cc3)n(CCCC(N)=O)[n+]([O-])c2c1` is -44.2%; for `Cc1[nH]n(-c2ccccc2)c(=O)c1/C=N/NC(=O)c1cccc(F)c1` it is 20.1%.
The figure for `O=C(CN1CCN(Cc2ccccc2)CC1)Nc1cccc(S(=O)(=O)N2CCCCCC2)c1` is -76.3%; for `Fc1ccccc1-c1nnc2c3ccccc3nc(N3CCOCC3)n12` it is -9.92%; for `COC(=O)Cn1c(=NC(=O)c2nc3ccccc3s2)sc2cc(S(N)(=O)=O)ccc21` it is 6.74%.
For `O=C(CN1C(=O)CCOc2ccccc21)Nc1ccc(Cl)c(S(=O)(=O)N2CCOCC2)c1` the value was -7.44%; for `CCN1CCN(c2ccc(S(=O)(=O)N3CCCCC3)cc2NC(=O)Cc2ccc(OC)cc2)CC1`, -60.1%.
Take `O=C(CN(C(=O)CCC(=O)Nc1ccccn1)c1ccc(F)cc1)NCc1ccco1`: the “hERG current change (%, negative = inhibition) at 10uM” value is recorded as 14.2%.
Take `C=CCN1C(=O)/C(=C\c2cccc(OC(=O)c3ccco3)c2)SC1=S`: the “hERG current change (%, negative = inhibition) at 10uM” value is 2.37%.
The figure for `COc1cc(NC(=O)Nc2ccccc2OC)c(OC)cc1NC(=O)CN1CCCCC1` is 1.04%; for `Cc1cccc(C)c1OCc1cc(C(=O)N2CCC(c3ccccc3)CC2)no1` it is -1.95%; for `CC1(C)CCC(=O)C=C1Nc1ccc(F)c(Cl)c1` it is 7.56%.
For the compound `O=C1NC(=O)/C(=C\c2ccc(Sc3ccc(Cl)cc3)o2)N1`, the “hERG current change (%, negative = inhibition) at 10uM” value is given as 2.37%.
For `CC(=O)Oc1ccc(C(=O)Nc2cccc(-c3nnc(-c4ccco4)o3)c2)cc1` the value was 0.775%.
With `CCOCCCNS(=O)(=O)c1ccc(NC(=O)N2c3ccccc3Sc3ccccc32)cc1`, the “hERG current change (%, negative = inhibition) at 10uM” value came out at 3.13%.
For `CCOc1ccc(NC(c2ccccn2)c2oc(CO)cc(=O)c2O)cc1` (centres unmarked) the value was 5.43%; for `COc1cccc(-c2nnc3sc(C4CCCCC4)nn23)c1`, -45.2%; for `CC(NC(=O)CSc1nc2c(cc1C#N)CN(C)CC2)c1ccccc1` (centres unmarked), -20.3%.
For `COc1ccc(COC(=O)C2CCN(S(=O)(=O)c3ccc(Cl)cc3)CC2)cc1`, the “hERG current change (%, negative = inhibition) at 10uM” value was 30%.
For `CCC(=O)c1ccc(OCC(=O)N2CCN(C(=O)c3ccccc3)CC2)cc1` the value was -37.8%; for `CCO[C@@H]1OC(C(=O)NCc2nc3ccccc3[nH]2)=C[C@H](c2csc3ccccc23)[C@H]1CCCO`, -34.1%; for `Cc1c(NC(=O)CSc2n[nH]c(=O)n2-c2ccccc2)c(=O)n(-c2ccccc2)n1C`, 16.9%.
The figure for `Cc1cc(C(=O)C(C)OC(=O)C2=NNC(=O)CC2)c(C)n1-c1ccc(OC(F)F)cc1` (centres unmarked) is -73.3%; for `Cc1cccc(CN2CCN(Cc3ccc4nonc4c3)CC2CCO)n1` (centres unmarked) it is -35.6%.
For `COc1cc2sc3ccc(C#Cc4ccccn4)cc3c(=O)c2cc1OC` the value was 14.9%; for `Cc1ccccc1OCCCN1CCOCC1`, 9.44%; for `OCCOCCn1c(C2CCCN2c2nc(-c3ccc(F)cc3)cs2)nc2cc(C(F)(F)F)ccc21` (centres unmarked), -75.1%.
`O=C(Nc1ccc(Cl)cc1)N1CC2CC(C1)c1cccc(=O)n1C2` (centres unmarked): the “hERG current change (%, negative = inhibition) at 10uM” value is on record as 4.31%.
On to `O=C(/C=C/c1ccco1)Nc1ccc(Oc2ccc(Cl)cc2)cc1`, for which the “hERG current change (%, negative = inhibition) at 10uM” value is listed as 16.1%.
The figure for `COc1ccc([N+](=O)[O-])cc1NC(=O)COC(=O)/C=C/c1ccco1` is 1.54%; for `O=C(/C=C/c1ccc(F)cc1)NCCCn1ccnc1` it is -31.9%; for `COC(=O)c1cccc([N+](=O)[O-])c1CN1CCCC(C(N)=O)C1` (centres unmarked) it is 18.4%.
On to `O=C1CCCC2=C1C(c1ccccc1)C1C(=O)c3ccccc3C1=N2` (centres unmarked), for which the “hERG current change (%, negative = inhibition) at 10uM” value is 6.16%.
Turning to `O=C(OCC#CCSc1nnc(-c2cccc3ccccc23)o1)c1ccco1`, the “hERG current change (%, negative = inhibition) at 10uM” value is given as -2.9%.
In the case of `Cn1c(SCC(=O)Nc2ccccc2[N+](=O)[O-])nnc1C(F)(F)F`, the “hERG current change (%, negative = inhibition) at 10uM” value is -3.31%.
The figure for `O=C(Nc1ccccc1Cl)c1sccc1-c1ccccc1` is -2.39%.
The figure for `COc1cc2c(cc1NC(=O)/C=C/c1ccccc1)oc1ccccc12` is 18.8%; for `Cc1ccc(Cn2c(SCCN3CCOCC3)nc3c2c(=O)n(C)c(=O)n3C)cc1` it is -28%.
For `COc1ccc(CNC(=O)CN2CCC(n3nnc4cc(F)ccc43)CC2)cc1`, the “hERG current change (%, negative = inhibition) at 10uM” value is reported as -68%.
For `CCOC(=O)N1CCC(N2Cc3cccc(C(=O)Nc4ccc(F)cc4)c3C2=O)CC1` the value was -55.3%.
The figure for `COc1c(O)ccc2c1-c1c3c(cc4c1C(C2)N(C)CC4)OCO3` (centres unmarked) is -28.7%.
